# Screens: PubChem BioAssay, National Center for Advancing Translational Sciences (NCATS)
# Compounds with a hit are over-represented: about 14% of the library has one in this group of screens.
# HCMV antiviral: blocks human cytomegalovirus replication. HFF cells, HCMV-luciferase reporter, 72 h; stronger effect = lower value. activity change, negative = inhibition, % at 57.5 µM. actives 4.5% (n = 410,000); in the data active = activity change below about -60%; inconclusive = no clear call, values can overlap the other calls; inactive = above about -39%
#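 Steps: HFFs plated, 16 h 37C; compounds added; HCMV-luciferase added to MOI 1 PFU/cell; 72 h 37C; OneGlo reagent, 5 min room temperature; luminescence read, normalized to controls.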
# Pf growth 96h: inhibits malaria parasite growth, 96 h. P. falciparum luciferase reporter growth, 96 h. Potency, µM (top dose mostly 28.7 µM), for the others: at the top dose activity change, negative = inhibition, most hits filed as inhibitors. actives 6.9% (n = 320,000); note: potency is the fitted concentration of half-maximal effect
#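 Plates of compound plus infected erythrocytes (2% hematocrit, 0.05% parasitemia final) incubate 96 hours, 37 C, 5% CO2. Detection reagent added; reduced luminescence from the parasites' luciferase reporter flags inhibition.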
# Sm TGR block: inhibitors of Schistosoma mansoni thioredoxin glutathione reductase | purified TGR, DTNB reduction, TNB absorbance 405 nm | Potency, µM (doses to about 114 µM), without a hit: at the top dose activity change, negative = inhibition, hits mostly inhibitors | actives 3% (n = 360,000); note: potency is the fitted concentration of half-maximal effect; nearly all actives have a fitted effect of over 60% in size
#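 First, TGR (20 nM dispensed) and NADPH were mixed with compound. Second, a 15 min room-temperature incubation followed. Third, further NADPH and then DTNB were added to start the reaction. Finally, TNB absorbance was monitored kinetically.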
# Pf growth 48h: P. falciparum growth inhibition at 48 hours (one generation). P. falciparum luciferase growth in erythrocytes, 48 h. Potency, µM (top dose mostly 28.7 µM), without a hit: top-dose activity change, negative = inhibition, most hits filed as inhibitors. actives 5.9% (n = 310,000); note: potency is the fitted concentration of half-maximal effect
#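 Erythrocytes infected with P. falciparum carrying an integrated firefly luciferase reporter (2% hematocrit, 0.1% parasitemia final) were exposed to compounds in RPMI 1640 with 0.5% Albumax at 37 C, 5% CO2. Growth inhibition was scored as reduced luminescence.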
# FBPA Giardia inh: blocks Giardia fructose-bisphosphate aldolase activity. A8B2U2. AID 2451. actives 0.71% (n = 290,000). purified Giardia FBPA. Potency, µM (top dose mostly 59.6 µM), inactives show at the top dose activity, negative = inhibition, most hits filed as inhibitors; note: potency is the fitted concentration of half-maximal effect; nearly all actives have a fitted effect of over 55% in size
# Target sequence (A8B2U2 whole entry, looked up): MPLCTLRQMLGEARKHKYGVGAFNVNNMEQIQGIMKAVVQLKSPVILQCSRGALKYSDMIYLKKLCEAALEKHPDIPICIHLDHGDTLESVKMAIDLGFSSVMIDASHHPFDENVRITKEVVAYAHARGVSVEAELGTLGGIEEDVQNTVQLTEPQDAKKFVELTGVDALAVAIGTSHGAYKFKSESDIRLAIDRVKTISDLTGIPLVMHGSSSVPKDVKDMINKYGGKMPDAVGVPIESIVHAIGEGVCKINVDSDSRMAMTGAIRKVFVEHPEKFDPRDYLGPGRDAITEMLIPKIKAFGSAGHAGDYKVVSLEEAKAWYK
#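 40 nM FBPA preincubated 10 min at RT with compound (up to 57.5 uM final), then substrate plus GAPDH/TPI/NAD/arsenate coupling and diaphorase/resazurin added. Fluorescence read after 20 min at RT, 525/598 nm.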
# An asterisk follows results filed as active; ? = inconclusive; / = no result shown; [ ] = another dose, or the depositor's remark. Unless noted, calls come from the whole dose curve; as a rule, active = well fitted curve in the direction sought with a large enough effect; inconclusive = small, poorly fitted or top-dose-only effect, or another doubt; inactive = no such curve, though single readings can be large; an effect the other way counts as inactive or inconclusive. % is set by controls: 0 for no effect and ±100 for the full control effect.
SMILES,HCMV antiviral,Pf growth 96h,Sm TGR block,Pf growth 48h,FBPA Giardia inh
COc1cccc(NC(=O)CCc2nnc3n(CC(C)C)c(=O)c4ccccc4n23)c1,-10.9,/,3.8%,/,/
CCOc1ccc(NC(=O)CN(C)C(=O)c2cc(-c3ccc(OC)cc3)nc3ccccc23)cc1OCC,-17.8,7.38µM*,0.3%,9.28µM*,/
Cc1cc(C)c(NC(=O)C2CC(=O)N(C3CCCC3)C2)c(C)c1 (centres undefined),-72.4*,/,/,/,/
Cc1noc(C)c1COC(=O)c1csc2c1CCC(C)C2 (centres undefined),-6.5,?,-0.4%,11.7µM*,/
COc1ccc(C(=O)Oc2ccc(C)cc2)cc1S(=O)(=O)N1CCOCC1,24.9,/,/,/,/
COc1ccc(-c2nc(SC)n(C)c(=O)c2C#N)cc1OC,-61.5*,?,6.8%,-21.3%,-1.3%
COc1cccc(NC(=O)CN(C)C(C)C(=O)N2CCCCC2)c1 (centres undefined),-24.1,/,/,/,/
Cc1nc2cc(NS(=O)(=O)c3c(C)c(C)cc(C)c3C)ccc2s1,-81.8*,?,-7.8%,?,-23.4%
COc1ccc(-c2nc(S(=O)(=O)c3ccc(C)cc3)c(N3CCCCC3)o2)cc1,-7.2,/,10µM*,/,/
O=S(=O)(Nc1cccc(Cl)c1)c1ccc(-n2cccn2)cc1,-15.3,?,0.7%,2.7%,2.5%
COc1ccc(Nc2c3c(nc4ccccc24)CCCC3)cc1OC,8.2,0.8%,-15.7%,-17.7%,3.5%
CC(C)(C)c1cnnn1-c1ccc(/C=N/Nc2ccc([N+](=O)[O-])cc2)cc1,?,-60.8%,-0.7%,11.7µM*,-2.1%
COc1ccc(CNC(=O)c2ccc(-n3ccnc3)c3ccoc23)cc1OC,-15.0,/,/,/,/
Cn1nc2c3ccccc3n(Cc3ccccc3)c2nc1=S,12.7,-23.4%,16.5%,14.9%,6.1%
O=C1OC/C(=C(/O)c2ccc(Cl)cc2)C1=O,-25.9,-8.4%,15.8µM*,11.7µM*,10.4%
O=C(Cn1c2[n+](c3ccc(C(F)(F)F)cc31)CCCCC2)Nc1ccc(Br)cc1,/,10.4µM*,-0.1%,10.4µM*,-0.2%
Cc1cc(/C=N/Nc2nc(N3CCOCC3)nc(N3CCOCC3)n2)c(C)n1-c1ccccc1,-32.9,62.0%,-21.2%,9.28µM*,-11.8%
CCc1nn(CC(=O)NCc2ccc(OC)cc2OC)c(=O)c2cc3c(OC)cccc3n12,-2.0,/,0.8%,/,/
O=C(c1ccc2[nH]ccc2c1)N1CCCC(Nc2ccccc2)C1 (centres undefined),5.8,2.7%,60.7%,17.7%,5.7%
CSc1ccc2nnc(-c3cccc(F)c3)n2n1,-30.6,?,8.2%,-3.0%,-0.9%
COc1ccc(N2CCN(C(=O)COC(=O)[C@@H](NC(=O)OCc3ccccc3)C(C)C)CC2)cc1,0.9,/,/,/,/
O=C1CC(=O)Nc2cc(S(=O)(=O)N3CCN(c4ccc([N+](=O)[O-])cc4)CC3)ccc2N1,-1.5,-20.9%,11.2µM*,12.5%,15.7%
COC(=O)c1ccc(COC(=O)CNC(=O)c2ccc(C)s2)cc1,0.0,120.6%,-7.2%,13.4%,/
COc1ccc(Cl)c2sc(N(CCN(C)C)C(=O)CCS(=O)(=O)c3ccc(C)cc3)nc12,5.8,7.2%,-30.4%,1.3%,/
Cc1cccc(Nc2nc(N)c([N+](=O)[O-])c(NCc3ccccc3)n2)c1,-94.2*,?,3.1%,?,-12.6%
COc1ccccc1N1CCN(c2ncnc3c2cnn3-c2ccc(C)cc2)CC1,?,/,5.0%,/,/
COc1cccc2cc(C(=O)N3CC(C)OC(C)C3)c(=O)oc12 (centres undefined),21.0,3.8%,-12.0%,-0.4%,20.4%
COc1ccc(-c2nc(S(=O)(=O)c3ccccc3)c(N3CCOCC3)o2)cc1,-22.3,55.5%,39.8µM*,3.2%,-22.2%
